Results on 44 compounds are retold here after publication PMC4336329 (PLoS ONE, 2015).

About 14,000 (4.5%) of roughly 310,000 compounds showed an effect of 50% or more. Effects have a minus sign here. Many of the other results were omitted from the sample, so strong results are more common in it than they were.
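Further: peak tail current of the secondary pulse compared with the same well before compound.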

This assay deals with human ether-à-go-go-related gene (hERG) potassium channel (human, UniProt Q12809). The experiment in a line: primary screen, population patch clamp on CHO cells stably expressing hERG; higher = less effect of the substance.
human ether-à-go-go-related gene (hERG) potassium channel, sequence (Q12809 whole entry, looked up): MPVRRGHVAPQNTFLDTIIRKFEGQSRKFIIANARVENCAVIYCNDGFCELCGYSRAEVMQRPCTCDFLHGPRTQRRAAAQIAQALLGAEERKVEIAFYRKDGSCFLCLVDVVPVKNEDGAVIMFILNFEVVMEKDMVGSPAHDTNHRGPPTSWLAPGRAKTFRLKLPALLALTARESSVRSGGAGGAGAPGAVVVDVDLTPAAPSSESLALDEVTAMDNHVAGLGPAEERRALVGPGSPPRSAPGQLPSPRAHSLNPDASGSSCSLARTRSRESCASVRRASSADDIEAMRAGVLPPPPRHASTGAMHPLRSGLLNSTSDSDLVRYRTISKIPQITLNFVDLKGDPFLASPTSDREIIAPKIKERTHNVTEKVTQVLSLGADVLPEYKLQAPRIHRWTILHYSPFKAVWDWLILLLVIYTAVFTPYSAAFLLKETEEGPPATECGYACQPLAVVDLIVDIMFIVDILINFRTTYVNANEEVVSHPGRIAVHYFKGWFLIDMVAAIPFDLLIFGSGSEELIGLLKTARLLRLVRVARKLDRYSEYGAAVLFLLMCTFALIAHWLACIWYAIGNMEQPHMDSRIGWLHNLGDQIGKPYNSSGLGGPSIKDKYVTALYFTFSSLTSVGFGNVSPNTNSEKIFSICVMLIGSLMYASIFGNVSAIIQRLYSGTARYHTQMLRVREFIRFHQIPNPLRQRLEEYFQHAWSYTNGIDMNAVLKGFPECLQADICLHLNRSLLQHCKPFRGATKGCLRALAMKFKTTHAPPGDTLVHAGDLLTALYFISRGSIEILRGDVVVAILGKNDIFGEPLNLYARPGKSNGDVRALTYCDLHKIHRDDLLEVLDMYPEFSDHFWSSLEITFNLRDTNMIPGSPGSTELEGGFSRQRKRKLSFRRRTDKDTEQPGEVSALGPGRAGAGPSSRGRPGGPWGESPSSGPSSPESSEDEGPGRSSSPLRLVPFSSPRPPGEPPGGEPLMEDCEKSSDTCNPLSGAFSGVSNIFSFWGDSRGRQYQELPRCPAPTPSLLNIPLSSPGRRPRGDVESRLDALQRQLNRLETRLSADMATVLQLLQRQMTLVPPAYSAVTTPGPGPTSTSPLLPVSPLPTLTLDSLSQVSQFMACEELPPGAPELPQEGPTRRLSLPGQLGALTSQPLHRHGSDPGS
As to `COc1ccc(NC(=O)NC2CCCc3ccccc32)c(OC)c1` (centres unmarked), the “hERG current change (%, negative = inhibition) at 10uM” value is given as 13.3%.

In the case of `COc1ccc(OCCC(=O)OCC(=O)NC(=O)NC2CCCCC2)cc1`, the “hERG current change (%, negative = inhibition) at 10uM” value worked out at 13.2%.

As to `COc1cccc2sc(N(CCCN(C)C)C(=O)COc3ccc(Cl)cc3)nc12.Cl`, the “hERG current change (%, negative = inhibition) at 10uM” value is listed as -80.2%.

For `O=C(c1cn(-c2ccccc2)nc1-c1ccc(Cl)s1)N1CCOCC1`, the “hERG current change (%, negative = inhibition) at 10uM” value is on record as -20.9%.

With `O=C(CN1CCCCC1)Nc1c2c(nc3ccccc13)N(c1ccccc1)CC2.O=C(O)C(=O)O`, the “hERG current change (%, negative = inhibition) at 10uM” value was 3.12%.

Take `CC(Sc1nc2ccccc2c(=O)n1CC1CCCO1)C(=O)NC(C)c1ccccc1` (centres unmarked): the “hERG current change (%, negative = inhibition) at 10uM” value was -5.01%.

In the case of `O=C(Nc1ccc(F)cc1)c1cc(S(=O)(=O)N2CCOCC2)cs1`, the “hERG current change (%, negative = inhibition) at 10uM” value is -11%.

Turning to `CNC(=O)COC(=O)c1cccc(S(=O)(=O)N2CCN(c3ccc(F)cc3)CC2)c1`, the “hERG current change (%, negative = inhibition) at 10uM” value is listed as -0.232%.

Consider `CCN(C(=O)COC(=O)CSc1ccc(F)cc1)c1c(N)n(Cc2ccccc2)c(=O)[nH]c1=O`, for which the “hERG current change (%, negative = inhibition) at 10uM” value is recorded as 10.9%.

As for `Cc1nc2ncnn2c(N2CCC(C(=O)NCC3CCCO3)CC2)c1Cc1ccccc1` (centres unmarked), the “hERG current change (%, negative = inhibition) at 10uM” value was -17.6%.

Take `CC(C)CC(c1nnnn1CCc1ccccc1)N1CCN(C(=O)c2ccco2)CC1` (centres unmarked): the “hERG current change (%, negative = inhibition) at 10uM” value is recorded as -46.6%.

As for `O=C(CSc1nnc(NC(=O)Cc2ccc(F)cc2)s1)NCc1ccco1`, the “hERG current change (%, negative = inhibition) at 10uM” value turned out to be 14.3%.

With `Cc1ccc(C)c(Cn2nnc3c(=O)[nH]c(C4CCCN(C(=O)C5CCCCC5)C4)nc32)c1` (centres unmarked), the “hERG current change (%, negative = inhibition) at 10uM” value is given as -51.5%.

Take `CC(C)NC1=C(Cl)C(=O)c2ccccc2C1=O`: the “hERG current change (%, negative = inhibition) at 10uM” value came to 4.34%.

For `COc1ccc(CCC(C)NCc2cc(OC)cc(OC)c2)cc1` (centres unmarked), the “hERG current change (%, negative = inhibition) at 10uM” value turned out to be -42.3%.

In the case of `O=C(Cc1cn(Cc2cccc(Cl)c2)c2ccccc12)N1CCCCCC1`, the “hERG current change (%, negative = inhibition) at 10uM” value is listed as -4.89%.

In the case of `CS(=O)(=O)N1CCc2cc(NC(=O)c3ccc(Cl)cc3Cl)ccc21`, the “hERG current change (%, negative = inhibition) at 10uM” value is given as 1.5%.

Regarding `O=C(Nc1cccnc1Cl)c1cc2ccccc2o1`, the “hERG current change (%, negative = inhibition) at 10uM” value came to 6.92%.

Turning to `CCCCNC(=O)CCSc1ccc(C)cc1`, the “hERG current change (%, negative = inhibition) at 10uM” value is on record as -2.9%.

`CCOC(=O)N1CCN(C(=O)C(CC(C)C)NS(=O)(=O)c2ccc3c(c2)oc(=O)n3C)CC1` (centres unmarked): the “hERG current change (%, negative = inhibition) at 10uM” value was determined as -12.4%.

As for `Cc1ccc(S(=O)(=O)NC(C)(C)CN2CCC(Cc3ccccc3)CC2)cc1.O=C(O)C(=O)O`, the “hERG current change (%, negative = inhibition) at 10uM” value is listed as -64.8%.

Regarding `Cl.O=C(c1cccc(S(=O)(=O)N2CCCC2)c1)N1CCN(Cc2ccccc2)CC1`, the “hERG current change (%, negative = inhibition) at 10uM” value is -14.2%.

For `COc1ccc(CCNC(=O)C(=O)NCC2CCCO2)cc1` (centres unmarked), the “hERG current change (%, negative = inhibition) at 10uM” value is on record as -0.535%.

As to `O=C(O)c1cc(-c2ccc(/C=C3\NC(=O)N(c4ccc(Cl)cc4)C3=O)o2)ccc1Cl`, the “hERG current change (%, negative = inhibition) at 10uM” value came to 7.5%.

Consider `O=C(O)C(Nc1nc(C(F)(F)F)nc2ccccc12)c1ccccc1` (centres unmarked), for which the “hERG current change (%, negative = inhibition) at 10uM” value was 26.2%.

As to `CCN(CC)CCCOC(=O)C(OC)(c1ccccc1)c1ccccc1.Cl`, the “hERG current change (%, negative = inhibition) at 10uM” value is recorded as -27.9%.

As for `CCOC(=O)N1CCN(c2ccnc3cc(Cl)ccc23)CC1`, the “hERG current change (%, negative = inhibition) at 10uM” value is -66%.

As for `O=C(NCc1ccco1)/C(=C\c1ccccc1)NC(=O)c1ccccc1`, the “hERG current change (%, negative = inhibition) at 10uM” value was 6.85%.

Regarding `COC(=O)[C@@]12CCCCN1[C@H](c1ccc(SC3CCCCC3)c(OC)c1)[C@@H]1C(=O)N(C)C(=O)[C@@H]12.O=C(O)C(F)(F)F`, the “hERG current change (%, negative = inhibition) at 10uM” value is on record as 19.8%.

As for `COC(=O)c1ccc(OCCN2CCCCCC2)cc1.O=C(O)C(=O)O`, the “hERG current change (%, negative = inhibition) at 10uM” value is given as -1.51%.

`COC(=O)CCC(=O)OC1(C)C(=O)C2=CN(C3CCCC3)C(c3ccc(OC)cc3)=CC2=C(Br)C1=O` (centres unmarked): the “hERG current change (%, negative = inhibition) at 10uM” value is -52.6%.

`CCCCCCn1cc(C(=O)O)c(=O)c2ccccc21`: the “hERG current change (%, negative = inhibition) at 10uM” value was -75.8%.

For `CCn1cc(CCC(=O)NCc2cccc(OC)c2OC)c2ccccc21`, the “hERG current change (%, negative = inhibition) at 10uM” value came out at 8.51%.

As to `COc1ccc(-c2[nH]ncc2/C=N\NC(=O)c2ccc(C(C)(C)C)cc2)cc1OC`, the “hERG current change (%, negative = inhibition) at 10uM” value was -9.5%.

Take `N#CCCN(CC(=O)O)S(=O)(=O)c1ccccc1`: the “hERG current change (%, negative = inhibition) at 10uM” value was 5.74%.

Consider `COc1cc(/C=N/Nc2ccccn2)ccc1OCC(C)C`, for which the “hERG current change (%, negative = inhibition) at 10uM” value worked out at 27.5%.

Regarding `N#C/C(=C\c1ccccc1[N+](=O)[O-])C(=O)NC1CCCCC1`, the “hERG current change (%, negative = inhibition) at 10uM” value was -13.9%.

`CCCN(CCC)Cc1c(C(=O)N/N=C/c2ccncc2)nnn1-c1nonc1N`: the “hERG current change (%, negative = inhibition) at 10uM” value was -64.1%.

As to `COc1cc(OC)cc(C(=O)NCC(=O)OCC(=O)C(C)(C)C)c1`, the “hERG current change (%, negative = inhibition) at 10uM” value is 16.6%.

For the compound `Cc1cccc(C(=O)Oc2ccccc2/C=N/NC(=O)c2ccc(NC(=O)C(C)(C)C)cc2)c1`, the “hERG current change (%, negative = inhibition) at 10uM” value is given as -4.88%.

`O=C(CSc1nc2ccsc2c(=O)n1CC1CCC(C(=O)O)CC1)c1ccc(Cl)cc1` (centres unmarked): the “hERG current change (%, negative = inhibition) at 10uM” value is recorded as 33.9%.

For the compound `O=C(O)C(=O)O.O=C(c1ccccc1)c1ccc(OCCCN2CCCC2)cc1`, the “hERG current change (%, negative = inhibition) at 10uM” value is given as -70.6%.

Turning to `COc1ccc(-n2c(SCc3ccc([N+](=O)[O-])cc3)nnc2-c2ccccc2)cc1`, the “hERG current change (%, negative = inhibition) at 10uM” value is on record as -24.4%.

As for `CCOC(=O)N1CCN(CCC(=O)c2ccc(Br)cc2)CC1.Cl`, the “hERG current change (%, negative = inhibition) at 10uM” value is -64.6%.
